Assay results from publication PMC7862700, “An all-to-all approach to the identification of sequence-specific readers for epigenetic DNA modifications on cytosine”.

How the values were obtained:
Assay in all cases: DAPPL (digital affinity profiling via proximity ligation, sequencing); 10 mM Tris-HCl pH 7.5, 50 mM NaCl, 1 mM DTT, 4% glycerol, room temperature, 30 min; GST-TFs on glutathione beads, 16-mer random dsDNA library, 0.1% formaldehyde crosslink after washing; high values mean tight binding
Conditions in all cases: protein: recombinant; tags: N-terminal GST; dsDNA, one strand shown
FLI1 = target: T1, FLI1 (Homo sapiens, UniProt Q01543 1-452)
T1 sequence: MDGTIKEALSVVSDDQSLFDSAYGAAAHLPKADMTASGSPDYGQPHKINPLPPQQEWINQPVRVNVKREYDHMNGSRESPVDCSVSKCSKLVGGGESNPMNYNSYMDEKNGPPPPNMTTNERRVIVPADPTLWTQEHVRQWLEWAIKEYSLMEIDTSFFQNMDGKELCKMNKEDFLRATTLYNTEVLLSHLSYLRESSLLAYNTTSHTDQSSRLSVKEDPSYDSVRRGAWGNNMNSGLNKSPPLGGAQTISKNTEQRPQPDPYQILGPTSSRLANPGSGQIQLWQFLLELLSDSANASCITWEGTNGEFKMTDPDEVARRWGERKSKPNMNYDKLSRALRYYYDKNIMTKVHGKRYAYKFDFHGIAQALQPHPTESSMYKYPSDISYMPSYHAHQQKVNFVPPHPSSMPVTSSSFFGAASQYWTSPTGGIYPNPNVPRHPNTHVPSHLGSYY
In short: (§1)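 GST fusions of human transcription factors were expressed in yeast and captured with glutathione beads. Once given DNA barcodes and pooled alongside a tag-only sample, they were incubated for 30 min at room temperature with 200 nmole of a random double-stranded 16-mer DNA library in Tris/NaCl/DTT/glycerol buffer, then washed, crosslinked (0.1% formaldehyde), proximity-ligated, PCR-amplified and sequenced on an Illumina NextSeq500. The binding signal of each hexamer is its read frequency for a factor divided by its frequency for the tag-only sample.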

ELK1 = target: T2, ELK1 (Homo sapiens, UniProt P19419 1-428)
T2 sequence: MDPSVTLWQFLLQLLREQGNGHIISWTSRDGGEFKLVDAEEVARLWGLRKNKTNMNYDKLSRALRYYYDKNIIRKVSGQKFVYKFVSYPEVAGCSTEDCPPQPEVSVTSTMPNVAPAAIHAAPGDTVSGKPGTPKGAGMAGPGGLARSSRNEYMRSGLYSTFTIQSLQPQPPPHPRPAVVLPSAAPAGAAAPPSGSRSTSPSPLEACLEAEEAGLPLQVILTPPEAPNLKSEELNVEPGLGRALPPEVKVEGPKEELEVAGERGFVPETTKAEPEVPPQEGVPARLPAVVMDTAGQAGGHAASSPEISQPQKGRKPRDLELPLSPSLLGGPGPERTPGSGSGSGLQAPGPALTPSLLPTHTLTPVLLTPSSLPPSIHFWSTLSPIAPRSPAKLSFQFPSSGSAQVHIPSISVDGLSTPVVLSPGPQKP
In short: as §1

GABPA = target: T3, GABPA (Homo sapiens, UniProt Q06546 1-454)
T3 sequence: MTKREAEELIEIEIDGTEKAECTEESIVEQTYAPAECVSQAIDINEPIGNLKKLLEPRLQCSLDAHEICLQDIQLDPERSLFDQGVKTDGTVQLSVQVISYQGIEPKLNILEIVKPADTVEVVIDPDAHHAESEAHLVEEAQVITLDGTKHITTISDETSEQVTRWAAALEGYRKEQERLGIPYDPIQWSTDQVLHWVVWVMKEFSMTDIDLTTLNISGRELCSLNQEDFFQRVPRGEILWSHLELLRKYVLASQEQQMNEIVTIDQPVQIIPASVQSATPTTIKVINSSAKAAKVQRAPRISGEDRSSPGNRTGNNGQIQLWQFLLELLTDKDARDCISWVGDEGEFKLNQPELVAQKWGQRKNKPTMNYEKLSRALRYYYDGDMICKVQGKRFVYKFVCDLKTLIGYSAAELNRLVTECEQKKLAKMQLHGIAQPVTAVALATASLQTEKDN
In short: as §1

ERG = target: T4, ERG (Homo sapiens, UniProt P11308 1-479)
T4 sequence: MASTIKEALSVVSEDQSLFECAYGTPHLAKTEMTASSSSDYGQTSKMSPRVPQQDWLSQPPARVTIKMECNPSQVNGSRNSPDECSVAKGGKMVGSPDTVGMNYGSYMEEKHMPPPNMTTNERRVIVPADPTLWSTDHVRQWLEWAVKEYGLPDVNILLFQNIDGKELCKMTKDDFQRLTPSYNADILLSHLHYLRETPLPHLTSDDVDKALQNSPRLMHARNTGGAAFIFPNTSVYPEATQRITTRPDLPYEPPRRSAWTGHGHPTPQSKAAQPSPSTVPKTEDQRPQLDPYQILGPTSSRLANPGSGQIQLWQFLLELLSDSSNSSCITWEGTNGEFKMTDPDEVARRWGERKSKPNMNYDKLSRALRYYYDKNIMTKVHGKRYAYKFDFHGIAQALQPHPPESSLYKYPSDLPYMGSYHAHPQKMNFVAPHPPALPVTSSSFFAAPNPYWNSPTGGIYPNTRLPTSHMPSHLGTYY
In short: as §1

ELF1 = ELF1 (Homo sapiens, UniProt P32519 1-619)
In short: as §1

EHF = target: T5, EHF (Homo sapiens, UniProt Q9NZC4 1-300)
T5 sequence: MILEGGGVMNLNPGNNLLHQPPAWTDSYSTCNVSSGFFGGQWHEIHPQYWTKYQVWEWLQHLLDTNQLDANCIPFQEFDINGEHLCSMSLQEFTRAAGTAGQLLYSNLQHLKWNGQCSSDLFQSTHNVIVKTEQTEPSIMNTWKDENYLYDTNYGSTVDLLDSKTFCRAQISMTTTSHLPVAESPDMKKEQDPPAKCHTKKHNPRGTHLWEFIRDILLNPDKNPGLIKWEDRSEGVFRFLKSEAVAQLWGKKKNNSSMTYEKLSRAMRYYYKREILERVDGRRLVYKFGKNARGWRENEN
In short: as §1

SPI1 = SPI1 (Homo sapiens, UniProt P17947 1-270)
In short: as §1

SPIB = SPIB (Homo sapiens, UniProt Q01892 1-262)
In short: as §1

ELK3 = target: T6, ELK3 (Homo sapiens, UniProt P41970 1-407)
T6 sequence: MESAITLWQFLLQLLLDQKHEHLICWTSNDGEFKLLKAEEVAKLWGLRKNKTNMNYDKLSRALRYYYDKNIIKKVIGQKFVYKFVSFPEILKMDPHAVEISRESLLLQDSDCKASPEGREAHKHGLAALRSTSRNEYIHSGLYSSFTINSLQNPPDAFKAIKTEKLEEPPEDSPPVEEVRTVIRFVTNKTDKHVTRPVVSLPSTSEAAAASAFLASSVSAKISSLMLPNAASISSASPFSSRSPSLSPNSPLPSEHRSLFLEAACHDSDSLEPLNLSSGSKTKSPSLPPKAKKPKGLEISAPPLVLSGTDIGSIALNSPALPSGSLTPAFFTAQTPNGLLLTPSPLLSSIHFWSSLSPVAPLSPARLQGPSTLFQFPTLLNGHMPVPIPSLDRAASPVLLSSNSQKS
In short: as §1

Chain of SPIB (Q01892 whole entry): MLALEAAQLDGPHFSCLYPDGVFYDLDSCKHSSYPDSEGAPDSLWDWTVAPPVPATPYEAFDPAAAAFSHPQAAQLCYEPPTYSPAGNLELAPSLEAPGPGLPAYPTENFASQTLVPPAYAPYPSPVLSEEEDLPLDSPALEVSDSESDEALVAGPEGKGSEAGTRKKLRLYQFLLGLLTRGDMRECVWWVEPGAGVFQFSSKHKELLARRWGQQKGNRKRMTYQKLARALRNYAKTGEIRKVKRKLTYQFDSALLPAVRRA
Chain of ELF1 (P32519 whole entry): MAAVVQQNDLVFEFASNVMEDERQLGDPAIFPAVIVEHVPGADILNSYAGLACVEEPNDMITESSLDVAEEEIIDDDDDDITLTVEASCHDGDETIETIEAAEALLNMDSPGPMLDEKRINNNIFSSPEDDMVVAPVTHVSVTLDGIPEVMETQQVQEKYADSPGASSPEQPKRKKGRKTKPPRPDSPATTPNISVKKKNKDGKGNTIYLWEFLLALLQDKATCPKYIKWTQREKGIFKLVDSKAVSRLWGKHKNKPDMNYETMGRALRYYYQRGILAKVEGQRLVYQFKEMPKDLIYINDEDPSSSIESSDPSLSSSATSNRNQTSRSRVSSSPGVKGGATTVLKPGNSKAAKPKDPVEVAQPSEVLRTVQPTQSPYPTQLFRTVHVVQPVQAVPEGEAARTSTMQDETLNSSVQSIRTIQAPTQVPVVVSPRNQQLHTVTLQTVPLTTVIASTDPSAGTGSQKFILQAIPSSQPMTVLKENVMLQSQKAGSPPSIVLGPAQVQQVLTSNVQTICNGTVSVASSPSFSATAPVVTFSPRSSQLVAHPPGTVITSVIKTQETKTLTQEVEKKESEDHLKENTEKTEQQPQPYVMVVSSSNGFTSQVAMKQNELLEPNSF

AAACCA
binding signal (FLI1): 1.13 fold enrichment (6-mer frequency, TF over GST control)
binding signal (ELK1): 1.11 fold enrichment (6-mer frequency, TF over GST control)
binding signal (GABPA): 1.14 fold enrichment (6-mer frequency, TF over GST control)
binding signal (ERG): 1.19 fold enrichment (6-mer frequency, TF over GST control)
binding signal (ELF1): 1.18 fold enrichment (6-mer frequency, TF over GST control)
binding signal (EHF): 1.17 fold enrichment (6-mer frequency, TF over GST control)
binding signal (SPI1): 1.07 fold enrichment (6-mer frequency, TF over GST control)
binding signal (SPIB): 1.16 fold enrichment (6-mer frequency, TF over GST control)
binding signal (ELK3): 1.18 fold enrichment (6-mer frequency, TF over GST control)

CAATTA
binding signal (FLI1): 1.05 fold enrichment (6-mer frequency, TF over GST control)
binding signal (ELK1): 1.11 fold enrichment (6-mer frequency, TF over GST control)
binding signal (GABPA): 1.1 fold enrichment (6-mer frequency, TF over GST control)
binding signal (ERG): 1.05 fold enrichment (6-mer frequency, TF over GST control)
binding signal (ELF1): 1.1 fold enrichment (6-mer frequency, TF over GST control)
binding signal (EHF): 1.07 fold enrichment (6-mer frequency, TF over GST control)
binding signal (SPI1): 1.15 fold enrichment (6-mer frequency, TF over GST control)
binding signal (SPIB): 1.16 fold enrichment (6-mer frequency, TF over GST control)
binding signal (ELK3): 1.05 fold enrichment (6-mer frequency, TF over GST control)

CGTATT
binding signal (FLI1): 1.24 fold enrichment (6-mer frequency, TF over GST control)
binding signal (ELK1): 1.18 fold enrichment (6-mer frequency, TF over GST control)
binding signal (GABPA): 1.12 fold enrichment (6-mer frequency, TF over GST control)
binding signal (ERG): 1.15 fold enrichment (6-mer frequency, TF over GST control)
binding signal (ELF1): 1.11 fold enrichment (6-mer frequency, TF over GST control)
binding signal (EHF): 1.12 fold enrichment (6-mer frequency, TF over GST control)
binding signal (SPI1): 1.17 fold enrichment (6-mer frequency, TF over GST control)
binding signal (SPIB): 1.24 fold enrichment (6-mer frequency, TF over GST control)
binding signal (ELK3): 1.38 fold enrichment (6-mer frequency, TF over GST control)

TTCGTT
binding signal (FLI1): 1.33 fold enrichment (6-mer frequency, TF over GST control)
binding signal (ELK1): 1.4 fold enrichment (6-mer frequency, TF over GST control)
binding signal (GABPA): 1.33 fold enrichment (6-mer frequency, TF over GST control)
binding signal (ERG): 1.25 fold enrichment (6-mer frequency, TF over GST control)
binding signal (ELF1): 1.32 fold enrichment (6-mer frequency, TF over GST control)
binding signal (EHF): 1.36 fold enrichment (6-mer frequency, TF over GST control)
binding signal (SPI1): 1.29 fold enrichment (6-mer frequency, TF over GST control)
binding signal (SPIB): 1.33 fold enrichment (6-mer frequency, TF over GST control)
binding signal (ELK3): 1.24 fold enrichment (6-mer frequency, TF over GST control)

TTACAG
binding signal (FLI1): 1.19 fold enrichment (6-mer frequency, TF over GST control)
binding signal (ELK1): 1.18 fold enrichment (6-mer frequency, TF over GST control)
binding signal (GABPA): 1.15 fold enrichment (6-mer frequency, TF over GST control)
binding signal (ERG): 1.17 fold enrichment (6-mer frequency, TF over GST control)
binding signal (ELF1): 1.22 fold enrichment (6-mer frequency, TF over GST control)
binding signal (EHF): 1.13 fold enrichment (6-mer frequency, TF over GST control)
binding signal (SPI1): 1.11 fold enrichment (6-mer frequency, TF over GST control)
binding signal (SPIB): 1.29 fold enrichment (6-mer frequency, TF over GST control)
binding signal (ELK3): 1.17 fold enrichment (6-mer frequency, TF over GST control)

TTCAGC
binding signal (FLI1): 1.27 fold enrichment (6-mer frequency, TF over GST control)
binding signal (ELK1): 1.2 fold enrichment (6-mer frequency, TF over GST control)
binding signal (GABPA): 1.26 fold enrichment (6-mer frequency, TF over GST control)
binding signal (ERG): 1.24 fold enrichment (6-mer frequency, TF over GST control)
binding signal (ELF1): 1.23 fold enrichment (6-mer frequency, TF over GST control)
binding signal (EHF): 1.25 fold enrichment (6-mer frequency, TF over GST control)
binding signal (SPI1): 1.18 fold enrichment (6-mer frequency, TF over GST control)
binding signal (SPIB): 1.18 fold enrichment (6-mer frequency, TF over GST control)
binding signal (ELK3): 1.27 fold enrichment (6-mer frequency, TF over GST control)

ACTCTC
binding signal (FLI1): 1.5 fold enrichment (6-mer frequency, TF over GST control)
binding signal (ELK1): 1.59 fold enrichment (6-mer frequency, TF over GST control)
binding signal (GABPA): 1.41 fold enrichment (6-mer frequency, TF over GST control)
binding signal (ERG): 1.47 fold enrichment (6-mer frequency, TF over GST control)
binding signal (ELF1): 1.55 fold enrichment (6-mer frequency, TF over GST control)
binding signal (EHF): 1.47 fold enrichment (6-mer frequency, TF over GST control)
binding signal (SPI1): 1.49 fold enrichment (6-mer frequency, TF over GST control)
binding signal (SPIB): 1.47 fold enrichment (6-mer frequency, TF over GST control)
binding signal (ELK3): 1.44 fold enrichment (6-mer frequency, TF over GST control)
